Measurements from PubChem BioAssay AID463173 (ICCB-Longwood Screening Facility, Harvard Medical School, 2010).
About 1,700 (3.3%) of roughly 52,000 compounds were called active. Cut-off read from the data, not from the text of the source: active = survival mostly below about 52% (no sharp cut-off); inactive = mostly above about 56%. The list comes from a sample in which actives are over-represented; it also holds similar structures and randomly drawn compounds.

system: Wild type; assay: growth inhibition of S. aureus wild type versus tarO mutant, primary screen, teichoic acid synthesis inhibitors, RN4220, OD600 (AID 463173); conditions: S. aureus RN4220 wild type/DeltatarO growth, OD600, 18 h, active compounds read low, screened at 18.75 µg/mL (by protocol)

Row | SMILES | survival
1 | Cc1ccc(-c2nc(S(=O)(=O)c3ccc(C)cc3)c(N3CCCCCC3)o2)cc1 | 84% (inactive)
2 | COc1ccc(CCNC(=O)c2ccc3nc(CCc4ccccc4)oc3c2)cc1OC | 10% (active)
3 | CCOc1ccc(-n2c(SCc3nc(-c4ccccc4C)no3)nnc2-c2ccccc2)cc1 | 84% (inactive)
4 | Cc1cccc(Nc2sc(C(=O)c3ccc(Cl)cc3)c(N)c2C(N)=O)c1 | 45% (inactive)
5 | COc1ccc(-c2nc3nc(C)cc(N4CCN(c5cccc(C(F)(F)F)c5)CC4)n3n2)cc1 | 88% (inactive)
6 | CC(=O)N1CCc2c(sc3c2c(=O)n(-c2ccccc2C)c(=O)n3CC(=O)Nc2ccccc2)C1 | 69% (inactive)
7 | Cc1nn(C)c(C)c1S(=O)(=O)N(CC(=O)NCCc1ccccc1)c1ccc(C(C)C)cc1 | 86% (inactive)
8 | O=C(CN1C(=O)S/C(=C\c2ccco2)C1=O)CN1C(=O)S/C(=C\c2ccco2)C1=O | 113% (inactive)
9 | COc1ccc(CNC(=O)c2cccn2-c2nnc(N3CCCC3)s2)c(OC)c1 | 81% (inactive)
10 | CCc1ccc(NC(=O)c2ccc(F)c(S(=O)(=O)NC3CCCCCC3)c2)cc1 | -4% (active)
11 | O=C(/C=C\c1ccco1)Oc1cccc2cccnc12 | 1% (active)
12 | Cc1ccc(CSc2nnc(-c3ccc(O)cc3)o2)cc1 | 108% (inactive)
13 | Cc1nc(S(=O)(=O)N2CCN(c3ccccc3F)CC2)cn1C | 121% (inactive)
14 | CCN(CC)CCCNC(=O)c1ccc2c(c1)N(Cc1c(F)cccc1Cl)C(=O)c1ccccc1S2 | 139% (inactive)
15 | Cc1ccc(Cl)cc1N1CCN(C(=O)C2CCN(Cc3nc(-c4cccc(Cl)c4)oc3C)CC2)CC1 | -4% (active)
16 | COc1ccc(C)cc1NC(=O)c1cc2c(s1)-c1ccccc1SC2 | 46% (inactive)
17 | Cc1ccccc1OCCCn1c(CCNC(=O)C2CCCCC2)nc2ccccc21 | 65% (inactive)
18 | Cc1ccc2c(c1)c1c3n2CCN(C(=O)c2ccc(C(F)(F)F)cc2)C3CCC1 (configuration not stated) | 49% (inactive)
19 | COc1cc(Cl)c(C)cc1NC(=O)CSCc1nc(-c2ccc(OC)c(OC)c2)no1 | 73% (inactive)
20 | Cc1cccc(C(=O)Nc2sc3c(c2C(=O)O)CCCC3)c1 | 40% (inactive)
21 | Cc1cc(C)cc(NC(=O)CCCn2c3ccccc3c(=O)c3ccccc32)c1 | 69% (inactive)
22 | O=C(CCn1nnc(-c2cccs2)n1)NC1CCCCC1 | 115% (inactive)

Row | SMILES | survival
23 | COc1ccc(C2c3c(-c4ccccc4O)n[nH]c3C(=O)N2Cc2ccco2)cc1 (configuration not stated) | 10% (active)
24 | CCc1cccc(CC)c1NC(=O)CN(C)S(=O)(=O)c1ccc2c(c1)n(C)c(=O)c(=O)n2C | 81% (inactive)
25 | O=C(NCc1ccccc1Cl)C1CCCN(c2ncnc3onc(-c4ccc(F)cc4)c23)C1 (configuration not stated) | 65% (inactive)
26 | CSc1ncc(C(=O)N2CCN(c3cccc(C(F)(F)F)c3)CC2)c(C)n1 | 73% (inactive)
27 | CCOC(=O)CNc1ncnc2c1nnn2C | 22% (inactive)
28 | Cc1ccc(SCc2nc(-c3ccc(C(=O)NCCc4ccc(Cl)cc4)cc3)oc2C)cc1 | -4% (active)
29 | CCCn1c(COc2cccc(C)c2)nc2ccccc21 | 25% (active)
30 | CSc1ccc(-c2nc3ncccn3c2Nc2ccc(C)c(C)c2)cc1 | 60% (inactive)
31 | COC(=O)c1cc2sc(C)cc2n1Cc1ccccc1 | 83% (inactive)
32 | CC(=O)N1CCc2cc(S(=O)(=O)NC(CC(C)C)C(=O)NCCc3cccc(C)c3)ccc21 (configuration not stated) | 76% (inactive)
33 | COc1cc(C(=O)Nc2ccc3nc(SCc4ccc(C)cc4)sc3c2)cc(OC)c1OC | 113% (inactive)
34 | O=C(O)/C(=C/C(=O)c1ccccc1)Nc1ccccc1 | 100% (inactive)
35 | COc1cc(OC)c(NC(=O)Cn2cnc3c(nc4n3CCCCC4)c2=O)cc1Cl | 59% (inactive)
36 | CCCCNC(=O)c1nn(-c2ccc(C)cc2)c(=O)n(C)c1=O | 68% (inactive)
37 | COc1ccc(C2c3c(-c4ccc(F)cc4)n[nH]c3C(=O)N2c2ccccc2)cc1OC (configuration not stated) | 134% (inactive)
38 | CCOc1ccc(NC(=O)N(Cc2cn(CC)c3ccccc23)C2CCCCCC2)cc1 | 0% (active)
39 | Cc1ccc(S(=O)(=O)c2nc(-c3ccccc3F)oc2N2CCCCC2)cc1 | 17% (active)
40 | O=S(=O)(c1ccccc1)c1nnn2c1nc(NCc1ccc(Cl)cc1)c1sccc12 | 88% (inactive)
41 | Clc1ccc2[nH]c3nc4ccccc4nc3c2c1 | 104% (inactive)
42 | O=C(NCCc1ccc(Cl)cc1)c1ccc2c(c1)N(Cc1ccc(F)cc1)C(=O)CS2 | 10% (active)
43 | COc1cccc(CNC(=O)CCC(=O)N2CC3CCCN3c3ccccc32)c1 (configuration not stated) | 65% (inactive)
44 | Cn1c(=O)c(=O)n(C)c2cc(NC(=O)c3cccc(F)c3)c(Cl)cc21 | 71% (inactive)

Row | SMILES | survival
45 | COc1ccc(-c2nc(CSCC(=O)N3CCN(c4cccc(C)c4C)CC3)c(C)o2)cc1OC | 22% (inactive)
46 | CC(C)CCSc1nnc2n(-c3ccccc3)c(=O)c3c4c(sc3n12)CC(C)CC4 (configuration not stated) | 76% (inactive)
47 | Cc1c(Cl)cccc1-n1ncc(C(=O)NC2CCCC2)c1C1CCN(C(=O)OC(C)(C)C)CC1 | 66% (inactive)
48 | Cc1nc2c(c(C)nn2-c2ccccc2)c(C)c1CCC(=O)Nc1ccccc1 | 87% (inactive)
49 | COc1cc(C(=O)N(CCCN(C)C)c2nc3c(OC)cccc3s2)cc(OC)c1OC | 124% (inactive)
50 | COC(=O)c1sc2nc(C)cc(C)c2c1N | 103% (inactive)
51 | Cc1scc(-c2ccccc2)[n+]1CCO | 109% (inactive)
52 | O=C(COc1ccccc1)Nc1ccc(C(=O)OCc2cc(=O)n3nc(C4CC4)sc3n2)cc1 | 64% (inactive)
53 | CCn1c(CNC(=O)c2ccc(OC)cc2)nnc1SCC(=O)Nc1ccc(C)cc1 | 125% (inactive)
54 | COc1ccc(S(=O)(=O)N/N=C(/C2CCCCC2)C(F)(F)F)cc1 | 111% (inactive)
55 | CC(C)(C)OC(=O)N1CCC(c2c(C(=O)NCCN3CCOCC3)cnn2-c2cccc(F)c2)CC1 | 120% (inactive)
56 | Cc1nn(C)c(C)c1CCNC(=O)Nc1cccc(Cl)c1C | 63% (inactive)
57 | CCC(C)NC(=O)c1c(C)oc2nc(C)nc(N3CCOCC3)c12 (configuration not stated) | 88% (inactive)
58 | CC(C)c1ccc(C(=O)Nc2ccc(-c3nc4ccccc4s3)c(Cl)c2)cc1 | 141% (inactive)
59 | O=C(CSc1ncc(CO)n1Cc1ccccc1)Nc1ccc(C(F)(F)F)cc1 | 120% (inactive)
60 | CCOc1ccc(-c2nc(Cn3c(=O)cc(C)c4c(C)nn(-c5ccccc5)c43)c(C)o2)cc1 | 14% (active)
61 | CCN(CC)S(=O)(=O)c1cc(-c2onc(C)c2C)ccc1OC | 87% (inactive)
62 | COc1ccc(-c2cc(C(F)(F)F)nc(NCCc3ccccc3)n2)cc1 | -2% (active)
63 | COc1ccc(CCNc2nc(-c3ccc(F)cc3)cc(C(F)(F)F)n2)cc1OC | 142% (inactive)
64 | C=Cc1ccc(Cn2c(=O)cc(C)c3c(C)nn(C)c32)cc1 | 0% (active)
65 | O=C(Cc1ccc(Cl)cc1)NC1CC(=O)N(c2ccc3c(c2)OCCO3)C1 (configuration not stated) | 58% (inactive)
66 | Oc1c(C(c2ccc(F)cc2)N2CCN(Cc3ccccc3)CC2)sc2nc(-c3ccco3)nn12 (configuration not stated) | 89% (inactive)

Row | SMILES | survival
67 | Cc1ccc(CNC(=O)c2cc(C3CC3)nc3c2c(C)nn3-c2cccc(Cl)c2C)cc1 | 94% (inactive)
68 | COc1ccc(Cl)cc1NCc1nnc2n1CCCCC2 | 0% (active)
69 | CCc1cccc(C)c1NC(=O)C(CC)Sc1nncn2c1cc1occc12 (configuration not stated) | 78% (inactive)
70 | O=C(CSc1nccn1Cc1ccc(F)cc1)NC1CCCC1 | 68% (inactive)
71 | COc1ccc(CCNC(=O)c2nc(SCc3ccc(F)cc3)ncc2Cl)cc1OC | 86% (inactive)
72 | CC1(C(=O)O)CCC(C(=O)N2CCCCC2)C1(C)C (configuration not stated) | 106% (inactive)
73 | Cc1cccn2c(=O)c(C(=O)NCCc3ccccc3)cnc12 | 49% (inactive)
74 | CCc1nc2ccccc2n1CC(C)C(=O)O (configuration not stated) | 108% (inactive)
75 | CC(=O)Nc1c(C)nn(-c2ccccc2)c1N1CCC(C(=O)NCc2cccc(F)c2)CC1 | 1% (active)
76 | CCOc1ccc2nc(N3CCCC(C(=O)Nc4ccc(OC)c(Cl)c4)C3)sc2c1 (configuration not stated) | 89% (inactive)
77 | COc1cccc(CNC(=O)CN2C(=O)COc3ccc(S(=O)(=O)N4CCCCC4)cc32)c1 | 100% (inactive)
78 | Cc1ccc(S(=O)(=O)N2CCN(C(=O)CN3CCOCC3)C2C(C)C)cc1 (configuration not stated) | 105% (inactive)
79 | CCN1C(=O)c2ccccc2S(=O)(=O)c2ccc(C(=O)NCc3ccc(OC)cc3)cc21 | 97% (inactive)
80 | COc1ccc(CNc2nc(-c3ccc(OC)c(OC)c3)cc(C(F)(F)F)n2)cc1 | 27% (inactive)
81 | COCCNC(=O)CCN1C(=O)c2cccnc2Oc2ccc(C)cc21 | 70% (inactive)
82 | CC(=O)N1CCc2cc(S(=O)(=O)NC(Cc3ccccc3)C(=O)Nc3ccc(Cl)cc3)ccc21 (configuration not stated) | 89% (inactive)
83 | CCOC(=O)c1cnc2cc(C(F)(F)F)ccc2c1N1CCN(c2cccc(Cl)c2)CC1 | 55% (inactive)
84 | COC(=O)c1ccccc1NC(=O)c1ccc(COc2ccccc2Cl)o1 | 68% (inactive)
85 | CCS(=O)(=O)N1CCN(Cc2ccccc2)CC1 | 119% (inactive)
86 | Cc1ccc(NC(=O)CSc2nnc(C)n3c2cc2sccc23)c(C)c1 | 84% (inactive)
87 | Cc1ccc(-c2nc(NC(=O)CSc3ccc4ccccc4n3)ns2)cc1 | 83% (inactive)
